For ten compounds, composite Z-score results are on record in PubChem BioAssay.

Active and inactive are the calls of the source.

This assay in a line: probe aXIP binding to arrayed compounds – biochemical, NeuroSMM set, 635/667 nm fluorescence, primary screen (AID 1119).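 Note: probe is the protein aXip251-270 applied at 1 µg/mL to compound-printed slides; binding of probe to printed compounds measured as 667 nm fluorescence plus signal to noise.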 The conditions noted are these: small-molecule microarray, higher = more signal, called active from +8 up or from −8 down.
For the compound `C[C@@H]1ON(c2ccccc2)[C@H](c2ccccc2)[C@H]1C(=O)O`, the composite Z-score is -0.107 (inactive).
The result for `C[C@]1(C(=O)O)c2ccccc2C(=O)N(Cc2cc(F)cc(C(F)(F)F)c2)[C@H]1c1ccc(CO)cc1` reads -0.228 (inactive).
As to `COCCOC(=O)N1C(=O)[C@@]2(c3cc(C#CCCO)ccc31)[C@H](c1ccccc1OCCO)N1[C@H](c3ccccc3)[C@H](c3ccccc3)OC(=O)[C@H]1[C@@H]2C(N)=O`, the composite Z-score was -0.0135 (inactive).
With `O=C1[C@H]2C=C(I)[C@H](C[C@@H]2OCCCCCCO)[C@@]12CO2`, the composite Z-score was 0.047 (inactive).
Consider `C=CCOC(=O)[C@@H]1[C@H]2C(=O)O[C@H](c3ccccc3)[C@H](c3ccccc3)N2[C@H](c2ccc(OCCOC(=O)[C@H]3C[C@H]4C(=O)N[C@@H](CCCCN(C)C)C(=O)N4[C@H]3c3ccc(O)cc3)cc2)[C@@]12C(=O)Nc1ccc(I)cc12`, for which the composite Z-score was 0.929 (inactive).
The result for `O=C(NCc1ccccc1)[C@@H]1c2ccccc2C(=O)N(Cc2cc(C(F)(F)F)cc(C(F)(F)F)c2)[C@H]1c1ccc(CO)cc1` reads -0.46 (inactive); that for `CCCC[C@H]1C[C@@H]1[C@@H]1N(C(C)=O)[C@H](c2cccc(OC)c2)CC12CC2`, 0.797 (inactive).
The result for `CCOC(=O)C1=CCC(c2cc3ccccc3[nH]2)N(CCN2CC(C(=O)OCC)=CCC2c2cc3ccccc3[nH]2)C1` (stereo not given) reads 0.0551 (inactive); that for `C=C(CCCC)/C(=C/C[C@H](OC(C)=O)c1cccc(OCCO)c1)c1cnc2ccccc2c1`, -0.325 (inactive); that for `CCCN1C(=O)[C@@]2(c3ccc([N+](=O)[O-])cc3)CC(=O)N(CC34CC5CC(CC(C5)C3)C4)[C@@H]2c2ccc(CO)cc21`, -0.316 (inactive).
